The source made the active and inactive calls. How the source made its calls: active means hit-call score of the fitted dose curve at least 0.9, where 1 is the maximum; inactive means score below 0.9.
Assay: BSK_SAg_PBMCCytotoxicity: PBMC Cytotoxicity Assessment in the BioMAP Diversity Plus: SAg Assay (AID 2283093);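 further: fitted both ways against DMSO so a hit may be loss or gain of signal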
Conditions: primary human HUVEC with PBMC
Description: BSK_SAg is a cell-based, multiplexed-readout assay that uses umbilical vein endothelium and peripheral blood mononuclear cells, a human vascular primary cell co-culture, with measurements taken at 24 hours after chemical dosing in a 96-well plate.BSK_SAg_PBMCCytotoxicity is an assay component measured in the BSK_SAg assay. It measures Alamar blue related to cell death using Alamar Blue Reduction technology.Data from the assay component BSK_SAg_PBMCCytotoxicity was analyzed into 1 assay endpoint. This assay endpoint, BSK_SAg_PBMCCytotoxicity, was analyzed with bidirectional fitting relative to DMSO as the negative control and baseline of activity. Using a type of viability reporter, gain or loss-of-signal activity can be used to understand changes in the viability. Furthermore, this assay endpoint can be referred to as a secondary readout, because this assay has produced multiple assay endpoints where this one serves a viability function. To generalize the intended target to other relatable targets, this assay endpoint is annotated to the cell cycle intended target family, where the subfamily is cytotoxicity.
The levels of cell surface (or secreted, indicated by the prefix "s") biomarker endpoints were measured by ELISA. Overt cytotoxicity to cells in confluent adherent cultures (all systems other than the BT system) was assessed by measuring total protein levels using sulforhodamine B (SRB) staining in parallel cultures at the time of biomarker measurements, indicated as SRB endpoints. For proliferation assays for adherent cell types, individual cell types are cultured at sub-confluence and relative cell numbers quantified by SRB staining at time points optimized for each system (48 h: 3C and CASM3C systems; 72 h: BT and HDF3CGF systems; 96 h: SAg system). SRB was performed by staining cells with 0.1% SRB after fixation with 10% TCA and reading wells at 560 nm.Viability and proliferation of PBMC (T cells) was quantified by Alamar Blue reduction for the SAg and BT systems. For PBMC viability (referred to as PBMC Cytotoxicity within the assay endpoint names), cells were plated (75,000/well in a 96-well plate) and then chemical samples added for 1 h before addition of activators, SEB and TSST-1 (20 ng/mL final concentration each). Cells were incubated for 90 h. Then, Alamar Blue (20 uL/well) (Invitrogen, Cat DAL1100) was added for 6 h, and the plates were read with a fluorescence microplate reader at 546/580 nm (excitation/emission). For PBMC proliferation, cells were plated and activated as above but incubated for only 16 h prior to addition of Alamar Blue. Plates were read after 6 h.

SMILES | outcome | AC50
CCCCCCC(=O)OCC | inactive | –
COCCOC[C@H](CC1(C(=O)NC2CCC(C(=O)O)CC2)CCCC1)C(=O)Oc1ccc2c(c1)CCC2 (stereo not given in full) | inactive | –
CCOC(=O)CCC(=O)OCC | inactive | –
COCCOCCOC | inactive | –
O=C(O)CCCCC(=O)O | inactive | –
COc1ccc(S(=O)(=O)N2C(=O)[C@@](c3ccccc3OC)(N3C[C@H](O)C[C@H]3C(=O)N(C)C)c3cc(Cl)ccc32)c(OC)c1 | inactive | –
C[Si]1(C)O[Si](C)(C)O[Si](C)(C)O[Si](C)(C)O1 | inactive | –
CCCCCCCCCCC | inactive | –
COc1ccc(C)cc1N | inactive | –
CCCCCCCCCCCCCCCCCC(=O)O | – | 26.7 µM (active)
CC1(C)CC(N=C=O)CC(C)(CN=C=O)C1 (stereo not given) | inactive | –
CC(C)(C)c1cc(O)c(C(C)(C)C)cc1O | – | 8.8 µM (active)
NS(=O)(=O)c1cc2c(cc1Cl)NCNS2(=O)=O | inactive | –
C[C@]12C=CC(=O)C=C1CC[C@@H]1[C@@H]2C(=O)C[C@@]2(C)[C@H]1CC[C@]2(O)C(=O)CO | inactive | –
CCCCCCCCCCCC(=O)OC | – | 20 µM (active)
CCCCCCCCCCCCCO | – | 33.2 µM (active)
Cc1cc(NC(=O)C(=O)O)cc(C)c1Oc1ccc(O)c2c1CCC2 | inactive | –
CCCCCC(=O)O | inactive | –
Cc1cccc(C)c1O | inactive | –
COc1ccc2c(c1)c(CC(=O)O)c(C)n2C(=O)c1ccc(Cl)cc1 | inactive | –

SMILES | outcome | AC50
C=CCc1ccc(O)c(OC)c1 | inactive | –
O=c1[nH]cc(F)c(=O)[nH]1 | inactive | –
CC=Cc1ccc(O)c(OC)c1 | inactive | –
Cc1ccc(Cl)cc1 | inactive | –
Cc1ccccc1Cl | inactive | –
CCNc1cccc(C)c1 | inactive | –
CC(=O)OCCOCCOCCOC(C)=O | inactive | –
CCCCCCCCCCCCCCCC | inactive | –
Cc1cc(=O)[nH]c(=S)[nH]1 | inactive | –
CCCCc1ccc2c(n1)[C@@H](c1ccc(OC)cc1C[C@H](C)C(=O)O)[C@H](C(=O)O)[C@H]2c1ccc2c(c1)OCO2 | inactive | –
C=CCOC(=O)c1ccccc1C(=O)OCC=C | inactive | –
O=C(OCCCCCOC(=O)c1ccccc1)c1ccccc1 | inactive | –
Cc1ccc(N(C)C)cc1 | inactive | –
Nc1nc(N)c2nc(CNc3ccc(C(=O)N[C@@H](CCC(=O)O)C(=O)O)cc3)cnc2n1 | inactive | –
CC(CO)OC(C)CO (stereo not given) (tested in a mixture with another compound) | inactive | –
Clc1cc(Cl)c(Cl)cc1Cl | inactive | –
O=[N+]([O-])C(CO)(CO)CO | inactive | –
Cc1ccc2ncccc2c1 | inactive | –
Cc1c(C(=O)O)c(O)cc2c1C(=O)c1c(O)c([C@@H]3O[C@H](CO)[C@@H](O)[C@H](O)[C@H]3O)c(O)c(O)c1C2=O | inactive | –
COc1cc(S(=O)(=O)O)c(C)cc1N=Nc1c(O)ccc2cc(S(=O)(=O)O)ccc12 | inactive | –

Source: PubChem BioAssay (EPA / NIEHS)
